Assay outcomes from PubChem BioAssay.
Shown are actives, neighbours in structure and some others; about 10% of the full set was active somewhere.
JMJD2A Tudor inh = inhibitors of human JMJD2A Tudor domain | O75164 | AlphaScreen JMJD2A-Tudor / H3K4me3 peptide binding | Potency, µM (doses to about 114 µM), for the others: at the top dose activity change, negative = inhibition, hits mostly inhibitors | hit rate 4.4% among 390,000 | AID 504339; further: potency means the concentration at half of the fitted maximal effect; on the % scale 0 is the no-effect control and ±100 the full control effect; nearly all actives have a fitted effect of over 50% in size
BAZ2B inh = blocks human BAZ2B; Q9UIF8; AlphaScreen BAZ2B-H3K14Ac peptide displacement; Potency, µM (series often up to 114 µM), inactives show at the top dose activity change, negative = inhibition, most hits filed as inhibitors; hit rate 4.4% among 360,000; AID 504333; further: potency means the concentration at half of the fitted maximal effect; on the % scale 0 is the no-effect control and ±100 the full control effect; nearly all actives have a fitted effect of over 60% in size
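In this displacement format the biotinylated H3(5-23) peptide acetylated at Lys14 serves as ligand at 50 nM, with BAZ2B at 50 nM in PBS pH 7.4 containing 0.01% Tween-20. Donor and acceptor beads are 10 ug/mL final.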
HP1b chromo inh = blocks HP1-beta chromodomain binding to methylated histone tails; P83916; AlphaScreen HP1-beta / biotin-H3K9me3 peptide binding; Potency, µM (top dose mostly 114 µM), for the others: at the highest dose activity change, negative = inhibition, most hits filed as inhibitors; hit rate 0.56% among 390,000; further: potency means the concentration at half of the fitted maximal effect; nearly all actives have a fitted effect of over 70% in size
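Compound inhibition of the preformed complex between 50 nM HP1-beta and 50 nM biotinylated H3K9me3 peptide was read by AlphaScreen. Buffer was PBS pH 7.4 with 0.01% Tween-20. Incubations ran 30 min at room temperature, with 10 ug/mL donor/acceptor beads.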
G9a inh = G9a (human) methyltransferase inhibition; AID 504332; G9a H3K9 monomethylation, AlphaScreen, 2 h; Q96KQ7; Potency, µM (top dose mostly 102 µM), inactives show top-dose activity, negative = inhibition, actives largely listed as inhibitors; hit rate 8.8% among 350,000; further: potency means the concentration at half of the fitted maximal effect; on the % scale 0 is the no-effect control and ±100 the full control effect; nearly all actives have a fitted effect of over 75% in size
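G9a (20 nM) preincubated 15 min RT with compounds, then 500 nM biotinylated H3K9 peptide and 20 uM SAM added; 2 h RT reaction. Monomethyl-H3K9 product detected by AlphaScreen with anti-H3K9me1 antibody, streptavidin donor and anti-rabbit IgG acceptor beads.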
Six1-Eya2 blk = inhibitors of human Six1/Eya2 interaction; Q15475+O00167; activity change, % (concentration not given with the values); hit rate 0.56% among 360,000; AlphaScreen GST-Six1/His-Eya2 binding, biochemical; active compounds read low; AID 651725; in the data active means activity change below about -65%; inconclusive means mostly about -30% to -63%; further: on the % scale 0 is the no-effect control and ±100 the full control effect
Target sequence (O00167 whole entry, looked up): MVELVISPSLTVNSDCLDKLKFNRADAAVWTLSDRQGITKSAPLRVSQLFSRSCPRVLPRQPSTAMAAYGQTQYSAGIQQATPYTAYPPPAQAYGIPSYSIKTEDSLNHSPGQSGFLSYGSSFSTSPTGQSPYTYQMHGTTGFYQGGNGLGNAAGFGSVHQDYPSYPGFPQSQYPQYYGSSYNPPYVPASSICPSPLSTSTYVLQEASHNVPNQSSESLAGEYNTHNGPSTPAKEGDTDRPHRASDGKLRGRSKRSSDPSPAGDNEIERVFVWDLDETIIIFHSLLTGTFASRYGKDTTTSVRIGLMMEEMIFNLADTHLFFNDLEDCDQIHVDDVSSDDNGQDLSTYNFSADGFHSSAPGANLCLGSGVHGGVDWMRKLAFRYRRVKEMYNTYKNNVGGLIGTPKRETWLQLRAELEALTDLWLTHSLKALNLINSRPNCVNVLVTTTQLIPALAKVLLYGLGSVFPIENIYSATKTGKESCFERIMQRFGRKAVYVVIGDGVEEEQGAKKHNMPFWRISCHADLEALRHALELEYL
Target sequence (Q15475 whole entry, looked up): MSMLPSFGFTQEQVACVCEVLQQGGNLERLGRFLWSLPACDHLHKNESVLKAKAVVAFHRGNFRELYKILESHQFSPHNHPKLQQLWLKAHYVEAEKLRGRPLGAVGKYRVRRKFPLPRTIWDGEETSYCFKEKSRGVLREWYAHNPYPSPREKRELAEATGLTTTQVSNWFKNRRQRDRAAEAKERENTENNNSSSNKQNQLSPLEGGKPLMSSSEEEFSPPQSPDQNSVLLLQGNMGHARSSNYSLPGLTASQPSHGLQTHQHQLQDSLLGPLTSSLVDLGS
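AlphaScreen luminescence read after one hour at 37 °C in darkness. Pin-transferred compounds met GST-Six1 and His-Eya2 protein (5X stock 250 nM/500 nM) plus glutathione donor and Ni-chelate acceptor beads (5X, 50 ug/mL).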
CtBP-E1A blk = blocks the CtBP interaction with E1A. AlphaScreen GST-E1A/His-CtBP binding, 1536-well; active compounds read low. activity change, % (concentration not given with the values). hit rate 0.49% among 340,000; in the data active means activity change below about -65%; inconclusive means mostly about -30% to -63%; further: on the % scale 0 is the no-effect control and ±100 the full control effect
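In 5 uL wells, 23 nL compound meets equimolar GST-E1A and His-CtBP (5X stock 125 nM each) for 2 h, 37 °C. Beads (5X, 50 ug/mL) then 1 h, 37 °C, dark.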
* marks the source's active call; other numbers are inactive results; [ ] = dose if it differs, or a comment. Unless noted, the call rests on the fitted dose curve; in most records, active means well fitted inhibition curve with a large enough effect; inconclusive means small, poorly fitted or top-dose-only effect; inactive means no such curve, though single readings can be large or run the other way.

Results for Cc1cc(Cl)ccc1N=C1N=C(N)c2ccccc21 ?
JMJD2A Tudor inh: -16.7%; BAZ2B inh: -33.5%; HP1b chromo inh: 26.6%; G9a inh: -14.0%; Six1-Eya2 blk: 0.1; CtBP-E1A blk: 9.2

What do the screens show for `CCOC(=O)c1c(NC(=O)C2CCCO2)sc(C(N)=O)c1C` (configuration not stated)?
JMJD2A Tudor inh: -14.4%; BAZ2B inh: -33.0%; HP1b chromo inh: 20.8%; G9a inh: inconclusive; Six1-Eya2 blk: 1.2; CtBP-E1A blk: -4.5

How did COC(=O)c1c(-c2ccc(C(C)(C)C)cc2)csc1NC(=O)C1C2CCC(O2)C1C(=O)O (configuration not stated) do in these assays?
JMJD2A Tudor inh: inconclusive; BAZ2B inh: -11.9%; HP1b chromo inh: inconclusive; G9a inh: 1.78µM*; Six1-Eya2 blk: -4.9; CtBP-E1A blk: -17.4

Results for CCc1nnc(N/N=C/c2ccccc2Cl)n1N ?
JMJD2A Tudor inh: 89.1µM*; BAZ2B inh: inconclusive; HP1b chromo inh: 15.8%; G9a inh: 22.2%[0.501 µM]; Six1-Eya2 blk: 2.4; CtBP-E1A blk: 0.2

Results for COc1cc(CNc2ccc3[nH]c(=O)[nH]c3c2)ccc1OCc1ccccc1 ?
JMJD2A Tudor inh: -29.6%; BAZ2B inh: inconclusive; HP1b chromo inh: 5.0%; G9a inh: 31.6µM*; Six1-Eya2 blk: -16.5; CtBP-E1A blk: -12.8

How did CC(=O)c1cccc(NC(=O)CN2C(=S)NC(C)(C)CC2C)c1 (configuration not stated) do in these assays?
JMJD2A Tudor inh: 12.0%; BAZ2B inh: -18.5%; HP1b chromo inh: 6.3%; G9a inh: 31.6µM*; Six1-Eya2 blk: 2.4; CtBP-E1A blk: -5.2

Results for CN(C)c1cc2c(cc1NC(=O)c1ccccc1Cl)n(C)c(=O)n2C ?
JMJD2A Tudor inh: -12.6%; BAZ2B inh: 50.1µM*; HP1b chromo inh: 16.5%; G9a inh: -23.5%; Six1-Eya2 blk: 3.3; CtBP-E1A blk: 5.1

Results for O=C(Cn1ccn(-c2ccc(F)cc2)c(=O)c1=O)Nc1ccccc1C(F)(F)F ?
JMJD2A Tudor inh: -12.2%; BAZ2B inh: -4.7%; HP1b chromo inh: 26.6%; G9a inh: -5.5%[59 µM]

Results for COc1cccc(-c2nn(-c3ccccc3)cc2C(=O)NCC(=O)O)c1 ?
JMJD2A Tudor inh: -6.9%; BAZ2B inh: 10.4%; HP1b chromo inh: 37.7%; G9a inh: 50.1µM*; Six1-Eya2 blk: 4.3; CtBP-E1A blk: 0.6

How did Cc1cccc(C2Nc3ccccc3C(=O)N2CCc2ccccc2)n1 (configuration not stated) do in these assays?
JMJD2A Tudor inh: -0.6%; BAZ2B inh: 2.7%; HP1b chromo inh: 37.1%; G9a inh: 8.7%[59 µM]; Six1-Eya2 blk: -1.1; CtBP-E1A blk: -16.1

What do the screens show for `COc1cc(/C=N/Nc2nc3ccccc3[nH]c2=O)ccc1O`?
JMJD2A Tudor inh: -6.1%; BAZ2B inh: -23.3%; HP1b chromo inh: 21.3%; G9a inh: 4.9%; Six1-Eya2 blk: 5.6; CtBP-E1A blk: -8.6

What do the screens show for `CN(C)CCN(C(=O)c1ccc(S(=O)(=O)N(C)c2ccccc2)cc1)c1nc2ccc(Cl)cc2s1`?
JMJD2A Tudor inh: inconclusive; BAZ2B inh: -4.7%; HP1b chromo inh: 16.4%; Six1-Eya2 blk: 1.5; CtBP-E1A blk: 2.8

How did CCn1c(-c2nn(C)cc2Cl)n[nH]c1=S do in these assays?
JMJD2A Tudor inh: 6.31µM*; BAZ2B inh: -6.4%; HP1b chromo inh: 23.5%; G9a inh: 10µM*; Six1-Eya2 blk: 2.7; CtBP-E1A blk: 4.1

What do the screens show for `O=C(NCC1CCCO1)c1csc2c1CCCCC2` (configuration not stated)?
JMJD2A Tudor inh: -7.7%; BAZ2B inh: 3.3%; HP1b chromo inh: 21.7%; G9a inh: 0.4%[59 µM]; Six1-Eya2 blk: 0.7; CtBP-E1A blk: 4.2

Results for CCC(C)NCCCOc1cc(Cl)ccc1Cl (configuration not stated) ?
JMJD2A Tudor inh: 2.51µM*; BAZ2B inh: 50.1µM*; HP1b chromo inh: inconclusive; G9a inh: 7.94µM*; Six1-Eya2 blk: 1.6; CtBP-E1A blk: 8.1

What do the screens show for `COc1ccc(CCNC(=S)NC2CCN(Cc3ccccc3)CC2)cc1`?
JMJD2A Tudor inh: -17.4%; BAZ2B inh: -19.6%; HP1b chromo inh: -0.9%; G9a inh: 25.1µM*; Six1-Eya2 blk: 1.7; CtBP-E1A blk: -5.7

What do the screens show for `COc1ccc(Br)cc1S(=O)(=O)NCc1ccccn1`?
JMJD2A Tudor inh: -7.0%; BAZ2B inh: -0.2%; HP1b chromo inh: 30.3%; G9a inh: 46.8%; Six1-Eya2 blk: 1.5; CtBP-E1A blk: -3.5

Results for C/C(=N/Nc1nc(-c2ccccc2)cc(-c2ccccc2)n1)c1ccc(N)cc1 ?
BAZ2B inh: inconclusive; G9a inh: 11.2µM*

How did CC(=O)Nc1ccc(NC(=O)CCC(=O)c2ccc(C)cc2)cc1 do in these assays?
JMJD2A Tudor inh: -2.2%; BAZ2B inh: 2.7%; HP1b chromo inh: 51.6%; G9a inh: 7.8%[59 µM]

How did Nc1nc(SCC(=O)N2N=C3/C(=C\c4ccco4)CCCC3C2c2ccco2)n[nH]1 (configuration not stated) do in these assays?
JMJD2A Tudor inh: inconclusive; HP1b chromo inh: -10.1%; Six1-Eya2 blk: -14.1; CtBP-E1A blk: -3.4

How did Cc1cccc(NC(=O)N2CCc3c(sc4c3CCCC4)C2c2ccc(F)cc2)c1 (configuration not stated) do in these assays?
JMJD2A Tudor inh: -22.5%; BAZ2B inh: -22.5%; HP1b chromo inh: 3.7%; G9a inh: -7.8%[59 µM]

How did CC1CCCN(S(=O)(=O)c2ccc(C(=O)Nc3nnc(C4=COCCO4)o3)cc2)C1 (configuration not stated) do in these assays?
BAZ2B inh: 79.4µM*

What do the screens show for `Cc1cc(C(=O)Nc2ccc(Cl)c(S(=O)(=O)N3CCOCC3)c2)c2ccccc2n1`?
JMJD2A Tudor inh: -29.4%; BAZ2B inh: -29.9%; HP1b chromo inh: 21.1%; G9a inh: -6.7%[12.7 µM]; Six1-Eya2 blk: -5.1

What do the screens show for `CCOc1ccccc1C(=O)Nc1ccccc1C(N)=O`?
JMJD2A Tudor inh: -11.5%; BAZ2B inh: 13.4%; HP1b chromo inh: 17.5%; G9a inh: -30.9%[12.7 µM]; Six1-Eya2 blk: 0.5; CtBP-E1A blk: 1.1

How did O=C(CSCc1ccccc1Cl)NNC(=S)Nc1ccccc1 do in these assays?
JMJD2A Tudor inh: inconclusive; BAZ2B inh: -33.2%; HP1b chromo inh: -28.2%; G9a inh: 7.94µM*; Six1-Eya2 blk: -7.8; CtBP-E1A blk: -14.2

What do the screens show for `COCc1nnc(NC(=O)c2ccc(S(=O)(=O)N3CCOCC3)cc2)o1`?
JMJD2A Tudor inh: 31.6µM*; BAZ2B inh: 17.8µM*; HP1b chromo inh: 43.7%; Six1-Eya2 blk: inconclusive; CtBP-E1A blk: -18.5
